The first experiment can be described thus: COS7 lysate on small-molecule microarray, probe aHis, 635 nm (AID 1123).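 Further: z-score combines 667nm fluorescence intensity with signal-to-noise per printed compound spot.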 The settings on record: COS7 cell lysate, fluorescence, higher = more signal.
The compound `Cc1cc(C)cc(N2C(=O)CSC2c2cccc([N+](=O)[O-])c2)c1` (stereo not drawn) showed a composite z-score of 1.94. The compound `COCCOC(=O)N1C(=O)[C@@]2(c3cc(C#CC4(O)CCCCCC4)ccc31)[C@H](c1ccc(O)cc1)N1[C@H](c3ccccc3)[C@H](c3ccccc3)OC(=O)[C@H]1[C@@H]2C(=O)NC[C@H](O)c1ccccc1` gave a composite z-score of 2.46. `COC(=O)c1cn(C[C@@H](Cc2ccccc2)NC(=O)N[C@H](CO)CCc2oc(C(C)=O)c(C(=O)OC)c2C(=O)OC)nn1` returned a composite z-score of 0.5. With `COC(=O)[C@@]1(Cc2ccccc2)[C@H]2c3cc(C(=O)N(C)C)n(Cc4c(CO)[nH]cc(C)c4=O)c3C[C@H]2CN1C(=O)c1ccccc1`, the composite z-score was 1.35. Regarding `CC(=O)NCCCC[C@@H]1NC(=O)[C@@H]2C[C@H](C(=O)NCCCC[N+](C)(C)C)[C@H](c3ccc(O)cc3)N2C1=O`, the composite z-score is 1.18. The compound `COc1ccc([Si](C)(C)[C@@H]2[C@@H](CC(=O)N3Cc4ccccc4C[C@H]3CO)O[C@]3(C(=O)N(C)c4ccccc43)[C@H]2C)cc1` gave a composite z-score of 0.475. In turn, `COCCOC(=O)N1C(=O)[C@@]2(c3cc(C#CC4=CCCCC4)ccc31)[C@H](C(N)=O)[C@H]1C(=O)O[C@H](c3ccccc3)[C@H](c3ccccc3)N1[C@@H]2c1ccccc1OCCO` registered a composite z-score of 1.59. Take `COC(=O)[C@@]1(Cc2ccc(OC)cc2)[C@@H]2C(=CC(=O)[C@H]2CC(=O)C(=O)N(C)C)CN1C(=O)c1ccccc1`: the composite z-score turned out to be 2.47.

Another experiment can be described thus: probe aLAP1 signal on lysate-treated microarray – cell lysate, small-molecule microarray, COS7 lysate, primary screen (AID 1124).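 Further: lysate comes from COS7 cells expressing LAP1 and is applied at 0.3 µg/mL; score merges spot fluorescence near 667 nm with signal-to-noise over triplicate slides.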 The following applies: probe aLAP1, fluorescence, higher = more signal.
`CC[C@H]1C2=C3C(CC[C@H]4C(OCc5ccc(F)cc5C(F)(F)F)OC[C@](C)([C@@H]34)N(C(=O)OC(C)(C)C)C2)C(COC)C1COC` (stereo partly drawn) displayed a composite z-score of -0.115. `CC(C)N1C(=O)C[C@@](C(=O)NCCCN(C)C)(c2ccc([N+](=O)[O-])cc2)[C@H]1c1ccc(CO)cc1` yielded a composite z-score of 0.0653.

Compound `NC(=O)NCC#Cc1ccc2c(c1)[C@]1(C(=O)N2)[C@H](C(=O)NC[C@H](O)c2ccccc2)[C@H]2C(=O)O[C@H](c3ccccc3)[C@H](c3ccccc3)N2[C@@H]1c1ccc(OCCO)cc1` registered a composite z-score of 0.587.

`Cc1ccccc1C(O)C1C=CC2C(=O)N(C)C(=O)C2N1N(c1ccccc1)c1ccccc1` (stereo not drawn) gave a composite z-score of 0.307. Turning to `C=CCC(OC(C)=O)[C@@H]1[C@@H](N(Cc2cc3ccccc3o2)C(=O)c2ccc(C)cc2)c2cc(OCCCO)ccc2N1C(=O)Cc1ccc(OC)cc1` (stereo partly drawn), the composite z-score was found to be 0.128.

As to `COC(=O)C1=CC(CCCO)=CC(C2CC2)N(C)C=C1C(=O)OC` (stereo not drawn), the composite z-score amounted to 0.687. The compound `COc1cc2c(cc1OC)CN(C(=O)[C@@H]1[C@H]3C(=O)O[C@H](c4ccccc4)[C@H](c4ccccc4)N3[C@H](c3ccc(OCCO)cc3)[C@@]13C(=O)Nc1ccc(C#CC4(O)CCCCCC4)cc13)CC2` returned a composite z-score of 0.514. For the compound `COc1cc(OC)c(C(O)C2C=CC3C(=O)N(c4ccccc4)C(=O)C3N2Nc2ccccc2)cc1Br` (stereo not drawn), the composite z-score stood at 0.468.

In turn, `COc1ccc([Si](C)(C)[C@@H]2[C@@H](CC(=O)N(CCO)Cc3ccccc3)O[C@]3(C(=O)N(Cc4cccc(N5C(=O)c6cccc7cccc5c67)c4)c4ccccc43)[C@H]2C)cc1` gave a composite z-score of 0.0553. The compound `COC(=O)c1c2oc(c1C(=O)OC)C(=O)N(C)Cc1cn(nn1)C[C@H](Cc1ccccc1)NC(=O)N[C@H](CO)CC2` came in with a composite z-score of -0.161. `O=C(CS)NCCCCCCNC(=O)[C@H]1C[C@H]2C(=O)N[C@@H](Cc3ccccc3)C(=O)N2[C@H]1c1ccc(O)cc1` gave a composite z-score of 0.871.

In the case of `O=C1C2C=CC(C(O)c3ccccc3)N(Nc3ccccc3F)C2C(=O)N1c1ccccc1` (stereo not drawn), the composite z-score stood at 0.34. On the same count and under the same terms, the result for `CC(C)(C)N1CC=CC23O[C@@H]4C=CCOC(=O)[C@@H]4[C@H]2C(=O)N(CCCCCCO)[C@@H]3C1=O` (stereo partly drawn) reads 0.483; that for `CCCCO[C@H]1C[C@H]2C(I)=C[C@@H]1C(=O)[C@]21CO1`, -0.287. As to `C=CCOC(=O)[C@H]1[C@@H]2C(=O)O[C@@H](c3ccccc3)[C@@H](c3ccccc3)N2[C@@H](c2ccc(OCCOC(=O)[C@@H]3C[C@@H]4C(=O)N5CCC[C@H]5C(=O)N4[C@@H]3c3ccc(O)cc3)cc2)[C@]12C(=O)Nc1ccc(I)cc12`, the composite z-score was 0.163. `C=CCOC(=O)[C@H]1[C@@H]2C(=O)O[C@@H](c3ccccc3)[C@@H](c3ccccc3)N2[C@@H](c2ccc(OCCOC(=O)[C@H]3C[C@H]4C(=O)N[C@@H](CCCCNC(C)=O)C(=O)N4[C@H]3c3ccc(O)cc3)cc2)[C@]12C(=O)Nc1ccccc12` yielded a composite z-score of -0.549. Take `CCOc1cc(C(O)C2C=CC3C(=O)N(C)C(=O)C3N2Nc2ccccc2)ccc1O` (stereo not drawn): the composite z-score is -0.438. Still for that read-out and setting: to `C#CCN([C@@H](Cc1ccc(O)cc1)C(=O)OC)[C@@H](/C=C/C1CC1)[C@H](O)Cc1ccccc1` belongs 0.0995; to `O=c1n(-c2ccccc2)c(=O)n2n1CC(COc1ccccc1)=C([C@H](O)CCc1ccccc1)[C@@H]2CO`, -0.408; to `CC(=O)NCCCC[C@@H]1NC(=O)[C@H]2C[C@@H](C(=O)NCCCC[N+](C)(C)C)[C@@H](c3cccc(OCCO)c3)N2C1=O`, 1.16.

For `CN1C(=O)C2C=CC(C(O)c3ccccn3)N(N(c3ccccc3)c3ccccc3)C2C1=O` (stereo not drawn), the composite z-score is 1.04. The same measure, in the same setting: the result for `C[N+](C)(C)CCCCCCNC(=O)[C@H]1C[C@H]2C(=O)NCC(=O)N2[C@H]1c1ccc(O)cc1` reads 0.255.

Take `CCCC[C@@H]1C[C@H]1[C@@H](NC(=O)c1cccs1)c1ccc(C(F)(F)F)cc1`: the composite z-score was determined as 0.0126. Still for that read-out and setting: the result for `COc1ccc(CCN2C(=O)[C@@]3(Cc4ccccc42)c2ccccc2C(=O)N(Cc2ccccc2OC)[C@H]3c2ccc(CO)cc2)cc1` reads -0.778. The compound `C[C@@H]1NC(=O)[C@@]23C(=O)N[C@@H](Cc4ccccc4)C2[C@H](C)[C@@]2(C)O[C@H]2C3/C=C/C/C=C\CNC(=O)[C@@H]2CCCN2C1=O` (stereo partly drawn) displayed a composite z-score of -0.11. Regarding `C=C(/C(=C/C[C@H](OC(C)=O)c1cccc(OCCO)c1)c1cnc2ccccc2c1)C(C)C`, the composite z-score is -0.313. Turning to `[N-]=[N+]=NCc1ccccc1[C@H]1OC(c2ccc(OCCCO)cc2)=N[C@@]1(CCS(=O)(=O)c1ccccc1)C(=O)NCC(O)CO` (stereo partly drawn), the composite z-score was 1.04.

As for `Cc1cc(C)cc(N2C(=O)CSC2c2cccc([N+](=O)[O-])c2)c1` (stereo not drawn), the composite z-score came to 0.798.

`COCCOC(=O)N1C(=O)[C@@]2(c3cc(C#CC4(O)CCCCCC4)ccc31)[C@H](c1ccc(O)cc1)N1[C@H](c3ccccc3)[C@H](c3ccccc3)OC(=O)[C@H]1[C@@H]2C(=O)NC[C@H](O)c1ccccc1` gave a composite z-score of 1.46. Compound `COC(=O)c1cn(C[C@@H](Cc2ccccc2)NC(=O)N[C@H](CO)CCc2oc(C(C)=O)c(C(=O)OC)c2C(=O)OC)nn1` came in with a composite z-score of 0.421. On the same count and under the same terms, to `COC(=O)[C@@]1(Cc2ccccc2)[C@H]2c3cc(C(=O)N(C)C)n(Cc4c(CO)[nH]cc(C)c4=O)c3C[C@H]2CN1C(=O)c1ccccc1` belongs -0.056; to `CC(=O)NCCCC[C@@H]1NC(=O)[C@@H]2C[C@H](C(=O)NCCCC[N+](C)(C)C)[C@H](c3ccc(O)cc3)N2C1=O`, -0.111; to `COc1ccc([Si](C)(C)[C@@H]2[C@@H](CC(=O)N3Cc4ccccc4C[C@H]3CO)O[C@]3(C(=O)N(C)c4ccccc43)[C@H]2C)cc1`, -0.0284. In the case of `COCCOC(=O)N1C(=O)[C@@]2(c3cc(C#CC4=CCCCC4)ccc31)[C@H](C(N)=O)[C@H]1C(=O)O[C@H](c3ccccc3)[C@H](c3ccccc3)N1[C@@H]2c1ccccc1OCCO`, the composite z-score worked out at 0.806.

Regarding `COC(=O)[C@@]1(Cc2ccc(OC)cc2)[C@@H]2C(=CC(=O)[C@H]2CC(=O)C(=O)N(C)C)CN1C(=O)c1ccccc1`, the composite z-score came to 0.536.

For the origin of these results see PubChem BioAssay.
